Measured values taken from PubChem BioAssay (NCI).
This is part of a sample that, as a whole, favours compounds with a hit. Of some 83,000 tested, about 20% had one in any assay.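 Interpretation: 100, growth as untreated; towards 0, rising growth inhibition; 0, no net growth; 0 to -100, cell death. Compounds scoring below 10 were considered active.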 A number with no mark means an inactive call. The source made the active and inactive calls.

System: HL-60(TB) leukemia
Assay: NCI-60 one-dose screen, 48 h (100 = growth as untreated, 0 = no growth, -100 = all killed)
Conditions: 10 µM unless noted

SMILES	growth
CC1(C)C(N)=Nc2cc(OCCCN3Cc4ccc(OCCc5cn(CC(=O)N6CCC(CCN7CCCC7)CC6)nn5)cc4C3)c(OCC3CC3)cc21	97.3%
O=C(Nc1ccc(Oc2ccc(F)cc2)c(Cl)c1)c1cccnc1	83.2%
COC1CC(C)C(OC)c2cc(O)cc(c2O)NC(=O)/C(C)=C/C=C\C(C)C(OC(N)=O)/C(C)=C\C(C)C1OC (stereo not given)	-51.6% (active)
O=C(c1ccc(Cl)cc1)c1ccccc1Cl	96.4%
C=CC(=O)OC1CCC(C(C)(C)CC)CC1 (stereo not given)	84%
O=C1OCc2cccc3cccc1c23	84.9%
CCOc1nc(-c2ccccc2)cc2c(O)c(C(=O)N/N=C/c3ccc(N(C)C)cc3)[nH]c(=O)c12	111%
CNC(=O)c1cc(-n2ccc3cc(NC(=O)c4ccc(N5CCOCC5)c(C(F)(F)F)c4)ccc32)ccn1	66.3%
CC(Br)C(OC(=O)c1ccccc1Cl)c1cc2c(cc1Br)OCO2 (stereo not given)	103%
O=[N+]([O-])c1cccc(N=Cc2ccc3c(c2)OCO3)c1	98.5%
O=C(Cn1c2ccccc2c2ccncc21)N/N=C/c1c[nH]c2ccccc12	74.5%
N#C/C(=C\c1ccc(-c2cccc(C(F)(F)F)c2)o1)c1nc(-c2ccco2)cs1	101%
Cc1ccc(OCCOCCOCCOCCOc2ccc(C)n(O)c2=S)c(=S)n1O	-7.44% (active)
COc1ccc(C(=O)C/C(=C\c2ccc(Cl)cc2)C(=O)NCc2ccccc2)cc1	73.8%
COc1ccc(-c2nc3c(c(C)nn3-c3ccc(F)cc3)c(=O)[nH]2)cc1	70%
Cc1ccc(-c2nc3c(c(-c4ccccc4)nn3-c3ccccc3)c(-c3ccc(O)cc3)c2C#N)cc1	33%
O=C(Nc1ncc(Cc2cc(C(F)(F)F)ccc2Cl)s1)C(=S)N1CCOCC1	98.1%
CNCCCn1c2c(c3ccc(Cl)cc3c1=O)C(=O)c1cc(OC)cnc1-2	-26.3% (active)
CC(C)c1nc2ccccc2n1CC(=O)N/N=C/c1cccc(O)c1	86.5%
CCCN1CCN(c2ccc3nc(-c4ccc5nc(-c6cc(OC)ccc6OC)[nH]c5c4)[nH]c3c2)CC1	106%

SMILES	growth
N=c1c(S(=O)(=O)c2ccccc2)cc2c(=O)n3ccccc3nc2n1CC1CCCO1 (stereo not given)	109%
CN(C)CCNC(=O)c1cc2c3cc(Cl)ccc3[nH]c2c2ncccc12	-64.8% (active)
C=C(C)[C@@H]1CC[C@]2(C(N)=O)CC[C@]3(C)[C@H](CC[C@@H]4[C@@]5(C)C/C(=C/c6ccco6)C(=O)C(C)(C)[C@@H]5CC[C@]43C)[C@@H]12	93.2%
Cc1ccccc1OCC(O)COc1ccccc1C	128%
CC(NCCC(c1ccccc1)c1ccccc1)c1ccccc1 (stereo not given)	14.6%
CC(=O)NNC(=S)N/C=C/c1c(C)ccc([N+](=O)[O-])c1[N+](=O)[O-]	99.9%
COc1cc(-c2nn(-c3ccc(Br)cc3)cc2C(=O)O)ccc1O	82.8%
COc1cc2c3c(cccc3c1)C(=O)N(CCN1CCCC1)C2=O	26%
CCCS(=O)(=O)Nc1ccc(F)c(C(=O)c2c[nH]c3ncc(-c4ccc(Cl)cc4)cc23)c1F	30.7%
COc1ccc(-c2nn(-c3cccc(NC(=O)Nc4ccccc4)c3)cc2-c2ccncc2)cc1Cl	-10.6% (active)
Cc1cc(=O)oc2cc(Oc3nc(-c4ccc(Cl)cc4)cn4c(-c5ccc(Cl)cc5)cnc34)ccc12	86.8%
FC(F)(F)c1cc(Nc2ccc3c(OCCCN4CCOCC4)cccc3n2)ccc1Cl	63.3%
Cc1c(Cn2c(C)nc3c(C(=O)O)cc(N4CCOCC4)cc32)cccc1C(F)(F)F	78.6%
COc1cc(OC)cc(C2CC(=O)Nc3c2c(C)nn3-c2nc3ccccc3[nH]2)c1 (stereo not given)	9.31% (active)
O=[N+]([O-])c1cccc(N=Cc2ccccc2)c1	106%
Cc1cc(C(O)(c2ccc(Nc3ccccc3)cc2)c2ccc(Nc3ccc(S(=O)(=O)O)cc3)cc2)ccc1N (stereo not given)	-7.9% (active)
O=C1/C(=C/c2ccc3c(c2)OCO3)SC(=S)N1C1c2ccccc2Oc2ccccc21	86.1%
COc1ccc(/C=C/c2cc(N3CCOCC3)c3cc(F)c(F)cc3n2)cc1OC	-8.49% (active)
Cn1c(=O)c2[nH]c(CCCc3nc4c([nH]3)c(=O)n(C)c(=O)n4C)nc2n(C)c1=O	109%
CC(=O)C(C(C)=O)c1nc2sc3cc(Cl)ccc3n2c(=N)c1C#N	112%
